From PubChem BioAssay (EPA / NIEHS) come the findings set out here.

For orientation: AC50 means the midpoint of the concentration-response curve, whichever way the signal moves.

Records with an inconclusive call do not appear. Active and inactive are the calls of the source. The calls were made as follows: active = hit-call score of the fitted dose curve at least 0.9, where 1 is the maximum; inconclusive = response in the unintended direction; inactive = score below 0.9.

The target in this test is Sodium channel protein type 1 subunit alpha (Rattus norvegicus) (UniProt P04774). As to the kind of experiment: NVS_IC_rNaCh_site2: NovaScreen (NVS) Ion Channel Assay for rat Sodium Channel, Site 2 (NaCh) (AID 2283322). As for the experimental part: NVS_IC_rNaCh_site2 is a biochemical, single-readout assay that uses extracted gene-proteins from Rat forebrain membranes in a tissue-based cell-free assay. Measurements were taken 1 hour after chemical dosing in a 48-well plate.NVS_IC_rNaCh_site2 is one of one assay component(s) measured or calculated from the NVS_IC_rNaCh_site2 assay. It is designed to make measurements of radioligand binding, a form of binding reporter, as detected with scintillation counting signals by Filter-based radiodetection technology.Data from the assay component NVS_IC_rNaCh_site2 was analyzed into 1 assay endpoint. This assay endpoint, NVS_IC_rNaCh_site2, was analyzed in the positive analysis fitting direction relative to DMSO as the negative control and baseline of activity. Using a type of binding reporter, loss-of-signal activity can be used to understand changes in the binding as they relate to the gene Scn1a. Furthermore, this assay endpoint can be referred to as a primary readout, because the performed assay has only produced 1 assay endpoint. To generalize the intended target to other relatable targets, this assay endpoint is annotated to the ion channel intended target family, where the subfamily is sodium channel.
Binding assays used specific radioligands (tritiated, iodinated) with non-radioactive competitive displacement ligands in agonist or antagonist protocols (as indicated) and various reference compounds and inhibitors to titrate specific binding to receptors and transporters. Most enzyme assays (CYPs, kinases, phosphatases, proteases, HDACs) used recombinant protein and specific substrates (fluorescence mostly, some colorimetric and radioactive) and inhibitors, followed by a biochemical separation of substrate and product. All assays for the biochemical HTS were initially run in duplicate at a single concentration (10 uM for CYP450 assays and 25 uM for all others). […] Each assay was run with positive and negative controls, and concurrent controls on every plate. The follow-up (secondary) screen tested active chemical-pairs in concentration series, as well as a few additional assays not tested in the primary screen, some selected negative inactives, and several cases re-run in the concentration series for confirmatory purposes.
In the case of `Brc1ccccn1`, the molecule was called inactive.

On to `CCCC(=O)OCC(COC(=O)CCC)OC(=O)CCC`, for which the molecule was classed as inactive.

For `O=C1OC(=O)c2ccc3c4c(ccc1c24)C(=O)OC3=O`, the call was inactive.

As for `CC(C)(C)c1cc(CCC(=O)NCCCCCCNC(=O)CCc2cc(C(C)(C)C)c(O)c(C(C)(C)C)c2)cc(C(C)(C)C)c1O`, the call was inactive.

With `O=C=NCc1cccc(CN=C=O)c1`, the result was inactive.

With `c1ccc(C[P+](c2ccccc2)(c2ccccc2)c2ccccc2)cc1`, the AC50 is 5.54 µM (active).

Regarding `CCN(CC)c1ccc2c(c1)Oc1cc(N(CC)CC)ccc1C21OC(=O)c2ccccc21`, the result was inactive.

`COc1ccccc1C=O`: the molecule was classed as inactive.

For the molecule `Oc1ccc(C2(c3ccc(O)c(C4CCCCC4)c3)CCCCC2)cc1C1CCCCC1`, the outcome was inactive.

Consider `CC(=O)c1ccccc1N`, for which the AC50 was 1.65 µM (active).
